# PubChem BioAssay
# Assay: small-molecule microarray binders of probe aWnt5a, primary screen, biochemical, biotinylated probe, 635/667 nm fluorescence (AID 1113);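 note: score merges 667 nm fluorescence intensity with signal-to-noise per printed feature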
# Settings: higher = more signal
row,SMILES,composite z-score
1,CC[C@H]1C2=C3C(CC[C@H]4C(OCc5ccc(F)cc5C(F)(F)F)OC[C@](C)([C@@H]34)N(C(=O)OC(C)(C)C)C2)C(COC(C)=O)C1COC(C)=O (stereo not given in full),0.24
2,[N-]=[N+]=NCc1ccccc1[C@H]1OC(c2ccc(OCCCO)cc2)=N[C@@]1(CCS(=O)(=O)c1ccccc1)C(=O)NCCN1CCOCC1,0.143
3,C=C(CCCC)/C(=C/C[C@@H](OC(C)=O)c1ccc(OCCO)cc1)c1cc(C(=O)OC)ccc1OC,-0.124
4,O=C1C2C=CC(C(O)c3ccccn3)N(Nc3ccc([N+](=O)[O-])cc3)C2C(=O)N1c1ccccc1 (stereo not given),-0.0799
5,CCN1C(=O)C2CC(=O)C3C(CN(S(=O)(=O)c4ccc(C)cc4)C3c3ccc(C)cc3)C2C1=O (stereo not given),-0.0269
6,COC(=O)C1=CC(CCCO)=CC(c2ccc(CN3CCCC3)cc2)N(C)C=C1C(=O)OC (stereo not given),0.002
7,CCOC(=O)C[C@H]1[C@H](OC(=O)c2cc3ccccc3oc2=O)[C@@H](NC(=O)c2ccc(-c3ccccc3)cc2)c2cc(OCCCO)ccc2N1C(=O)Cc1ccc(OC)cc1,-0.0735
8,C=CCNC(=O)[C@H]1[C@@H]2C(=O)O[C@@H](c3ccccc3)[C@@H](c3ccccc3)N2[C@@H](c2ccc(OCCO)cc2)[C@]12C(=O)N(C(=O)OCCOC)c1ccc(C#CCNC(N)=O)cc12,0.291
9,O=C1C[C@@](C(=O)NCC(F)(F)F)(c2ccc([N+](=O)[O-])cc2)[C@@H](c2ccc(CO)cc2I)N1CC12CC3CC(CC(C3)C1)C2,-0.0843
10,COc1cc2c(cc1O)C(C)N(Cc1sc3ccccc3c1Cl)CC2 (stereo not given),-0.117
11,CCCCCCCCCCC(O)C1C=CC2C(=O)N(C)C(=O)C2N1Nc1ccccc1 (stereo not given),-0.252
12,COC(=O)[C@@]1(Cc2ccccc2)[C@H]2c3cc(C(=O)N(C)C)n(Cc4ccc(Cl)c(C(F)(F)F)c4)c3C[C@H]2CN1C(=O)c1ccccc1,0.315
13,COC(=O)[C@@]1(Cc2ccc(F)cc2)[C@H]2c3cc(C(=O)N4CCCC4)n(CCc4c[nH]c5cc(F)ccc45)c3C[C@H]2CN1C(=O)c1ccccc1,0.562
14,C=CCNC(=O)[C@@H]1[C@H]2C(=O)O[C@H](c3ccccc3)[C@H](c3ccccc3)N2[C@H](c2ccc(OCCO)cc2)[C@@]12C(=O)Nc1ccc(C#CC3=CCCCC3)cc12,-0.012
15,C=CCOC(=O)[C@H]1[C@@H]2C(=O)O[C@@H](c3ccccc3)[C@@H](c3ccccc3)N2[C@@H](c2ccc(OCCOC(=O)[C@H]3C[C@H]4C(=O)NCC(=O)N4[C@H]3c3ccc(O)cc3)cc2)[C@]12C(=O)Nc1ccccc12,-0.0758
16,CO[C@H]1O[C@H](CO)[C@@H](OC(=O)Nc2cccc(F)c2)[C@H](OC(=O)c2cc3ccccc3[nH]2)[C@H]1OC(=O)c1cc2ccccc2[nH]1,-0.232
17,O=C1O[C@@H](c2ccccc2)[C@@H](c2ccccc2)N2[C@@H](c3ccccc3OCCO)[C@]3(C(=O)Nc4ccc(C#CC5(O)CCCCCC5)cc43)[C@@H](C(=O)N3CCCCCCC3)[C@H]12,1.65
18,CCCCCCc1nc(Cc2cc(OC)c(OC)c(OC)c2)c(C)c2c1[Si](C(C)C)(C(C)C)OC2,-0.0721

row,SMILES,composite z-score
1,[N-]=[N+]=NCc1ccccc1[C@H]1OC(c2ccc(OCCCO)cc2)=N[C@@]1(CCS(=O)(=O)c1ccccc1)C(=O)O,-0.15
2,COc1ccc(NN2C(C(O)c3ccc(F)cc3)C=CC3C(=O)N(C4CCCCC4)C(=O)C32)cc1 (stereo not given),0.0919
3,CC1C2C(CCCO)=CC(C3C(=O)N(C)C(=O)C23)N1Cc1cccc(OC(F)(F)F)c1 (stereo not given),0.0317
4,CCOC(=O)C1=C[C@@H](C(C)(C)C)N(S(=O)(=O)c2ccc(C)cc2)[C@H]1c1ccc(OC)cc1,0.0279
5,Cc1ccc(N2C(=O)c3ccccc3[C@@H](C(=O)NCCN3CCOCC3)[C@@H]2c2ccc(CO)cc2)nc1,-0.1
6,O=C(N1CCOCC1)[C@]1(CCS(=O)(=O)c2ccccc2)N=C(c2ccc(OCCCO)cc2)O[C@@H]1c1ccccc1,-0.0445
7,C=CCC(OC(C)=O)[C@@H]1[C@@H](N(Cc2ccc(-c3ccccc3)cc2)C(=O)Cc2ccc(OC)cc2)c2cc(OCCCO)ccc2N1C(=O)Cc1ccc(OC)cc1 (stereo not given in full),0.055
8,C=C(COC)C(=O)CC[C@H](OC(C)=O)c1ccccc1OCCO,-0.15
9,COc1cc(CO)cc(I)c1O[C@H]1C=C(C(=O)NCCO)C[C@@H](N(CCN2CCOCC2)C(=O)C2CCCO2)[C@@H]1O (stereo not given in full),-0.0606
10,CC(C)(C)OC(=O)CC[C@@]1(C(N)=O)N=C(c2ccc(OCCCO)cc2)O[C@@H]1c1ccccc1CN=[N+]=[N-],0.188
11,[N-]=[N+]=NCc1ccccc1[C@H]1OC(c2ccc(OCCCO)cc2)=N[C@@]1(Cc1ccccc1N=[N+]=[N-])C(=O)N1CCOCC1,0.0115
12,CN(C)CCCCCCNC(=O)[C@@H]1C[C@@H]2C(=O)N[C@@H](CCCC[N+](C)(C)C)C(=O)N2[C@@H]1c1cccc(OCCO)c1,-0.0981
13,CCCCC(=C=CC[C@@H](O)c1ccccc1OCCO)C[C@@H](O)c1ccccn1,-0.113
14,CC1C2C(CCCO)=CC(C3C(=O)N(C(N)=O)C(=O)C23)N1Cc1cccc(OC(F)(F)F)c1 (stereo not given),-0.096
15,C=CCC(OC(C)=O)[C@@H]1[C@@H](N(Cc2ccc(-c3ccccc3)cc2)C(=O)Cc2ccc(OC)cc2)c2cc(OCCCO)ccc2N1C(=O)c1ccc2ccccc2c1 (stereo not given in full),-0.122
16,COc1cc(Cc2cc3c(c(-c4ccccc4)n2)[Si](C(C)C)(C(C)C)OC3)cc(OC)c1OC,-0.175
17,O=C1N(Cc2ccccc2)Cc2ccccc2C[C@@]12COC(c1ccc(OCCCO)cc1)=N2,-0.043
